PubChem BioAssay AID463116 (University of Pittsburgh Molecular Library Screening Center, 2010)
The whole screen tested about 1,000 compounds, of which about 710 (71%) were called active. Roughly 7% stayed inconclusive and do not appear here.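 The calls were made as follows: active = inhibition of receptor movement into the nucleus at or above a set limit in both runs, with normal cell brightness and cell count; inconclusive = limit reached in only one run, brightness and count normal; inactive = the rest.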 So high a share suggests a set chosen from earlier hits. A selection follows.

Assay: blockers of dexamethasone-driven GR-EGFP nuclear import – imaging, high-content imaging, GR-EGFP cells, confirmation (AID 463116);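 as to inhibition: dexamethasone at 1 µM final in well for 30 min; nuclear minus cytoplasmic GR-EGFP mean intensity difference in channel 2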
Details: 3617.4 GR-EGFP nuclear translocation imaging, dexamethasone-induced, at 20 µM; inhibition: stronger effect = higher value; z-score: measured here: cell count per field

Q: With CC1(C)CCSC(/C=C/c2ccccc2)=N1 as the compound, how does the inhibition read?
A: 90.7% (active)

Q: And the z-score?
A: -0.988

Q: What does the source list for C[C@@H]1C[C@@H]2O[C@H]2/C=C\C=C\C(=O)Cc2c(Cl)c(O)cc(O)c2C(=O)O1?
A: inhibition: 90.1% (active); z-score: -0.431

Q: For Cc1cccc(Oc2c([N+](=O)[O-])c(=O)n(C)c3ccccc23)c1, which inhibition is on record?
A: 65.6% (active)

Q: What about the z-score of the same compound?
A: 0.355

Q: With O=S1(=O)CCC(NC(=S)SCc2ccccc2Br)C1 (stereo unspecified) as the compound, how does the inhibition read?
A: 67.1% (active)

Q: What about the z-score of the same compound?
A: -0.249

Q: For COc1ccc(C(=O)NCC(=O)N/N=C/c2ccc([N+](=O)[O-])o2)cc1OC, which inhibition is on record?
A: 59.2% (active)

Q: And the z-score?
A: -0.0055

Q: What does the source list for COc1ccc(-c2csc3nc(-c4ccccc4F)oc(=O)c23)cc1OC?
A: inhibition: 76.8% (active); z-score: 0.201

Q: Which inhibition does the source give for O=C(Nc1ccccc1)c1nnsc1S(=O)(=O)c1ccc(Cl)cc1 here?
A: 38.8% (inactive)

Q: And the z-score?
A: -5.42

Q: Which inhibition does the source give for O=C(/C=C/Sc1ncn[nH]1)c1ccc(Cl)cc1 here?
A: 69.1% (active)

Q: And the z-score?
A: 0.228

Q: What does the source list for Cn1c(=O)c([N+](=O)[O-])c(Oc2ccccc2)c2ccccc21?
A: inhibition: 77.8% (active); z-score: 0.222

Q: Which results are given for Nc1c(C(=O)c2cccs2)sc2nsc(SCCN3CCCCC3)c12?
A: inhibition: 91.8% (active); z-score: 0.159

Q: For O=C(CCl)N(Cc1cccc([N+](=O)[O-])c1)c1cccc(Cl)c1, which inhibition is on record?
A: 84.8% (active)

Q: And the z-score?
A: 0.159

Q: For COc1ccc(NC(=O)/C(Cl)=C(/Cl)S(=O)Cc2ccc(C)cc2)cn1 (stereo unspecified), which inhibition is on record?
A: 76.8% (active)

Q: And the z-score?
A: 0.179

Q: Which inhibition does the source give for Oc1c(C=Nc2cccc3nsnc23)ccc2ccccc12 here?
A: 23.9% (inactive)

Q: And the z-score?
A: 0.36

Q: Which results are given for N#C/C(=C/c1ccc(N2CCCCC2)o1)C(=O)NCCc1c[nH]c2ccccc12?
A: inhibition: 96.8% (active); z-score: 0.0808

Q: Which results are given for COc1ccc(-c2cc(C(F)(F)F)nc(S(C)(=O)=O)n2)cc1OC?
A: inhibition: 51.4% (active); z-score: 0.253

Q: For CC(C)(C)C1C/C(=C/c2ccco2)C(=O)/C(=C/c2ccco2)C1 (stereo unspecified), which inhibition is on record?
A: 184% (inactive)

Q: What about the z-score of the same compound?
A: 0.226

Q: With Cc1cccc2cc3c(N)c(C(=O)N4CCCc5ccccc54)sc3nc12 as the compound, how does the inhibition read?
A: 97.1% (active)

Q: What about the z-score of the same compound?
A: -0.357

Q: Which inhibition does the source give for COC(=O)/C=C\C(=O)Nc1cccc([N+](=O)[O-])c1 here?
A: 77.7% (active)

Q: What about the z-score of the same compound?
A: -1.06

Q: With Cc1cc(C)nc(S/C=C/C(=O)c2ccccc2)n1 as the compound, how does the inhibition read?
A: 68.4% (active)

Q: What about the z-score of the same compound?
A: 1.05

Q: What does the source list for Cc1cc(-c2n[nH]c(=S)n2/N=C/C(Br)=C/c2ccccc2)n[nH]1?
A: inhibition: 80.8% (active); z-score: 0.326

Q: For Clc1cccc(-c2nc3nc4ccccc4nc3n2Cc2ccco2)c1, which inhibition is on record?
A: 12.8% (inactive)

Q: And the z-score?
A: 0.105

Q: For O=C(CCl)Nc1cccc(CP(=O)(c2ccccc2)c2ccccc2)c1, which inhibition is on record?
A: 63.6% (active)

Q: What about the z-score of the same compound?
A: 0.239

Q: What does the source list for O=C1C=C(c2ccc(Cl)cc2)C(=O)N1Nc1ccccc1?
A: inhibition: 81% (active); z-score: 1.03

Q: Which inhibition does the source give for Cc1cc(C)c2c3c(sc2n1)C(c1ccccc1)C(C#N)=C(N)O3 (stereo unspecified) here?
A: 23.6% (inactive)

Q: What about the z-score of the same compound?
A: 0.166

Q: What does the source list for C=CS(=O)c1sc(Cl)c(N2CCOCC2)c1[N+](=O)[O-] (stereo unspecified)?
A: inhibition: 83.2% (active); z-score: -0.577

Q: Which inhibition does the source give for CCN(CC)c1ccc2oc(=O)c(C)nc2c1 here?
A: 82.6% (active)

Q: What about the z-score of the same compound?
A: 0.353

Q: With CCC1=C/C(=C\c2ccc3c(c2)OCO3)C(=O)S1 as the compound, how does the inhibition read?
A: 30.5% (inactive)

Q: What about the z-score of the same compound?
A: 0.474

Q: Which inhibition does the source give for Nc1ccccc1SC(C[N+](=O)[O-])c1ccccc1 (stereo unspecified) here?
A: 71.2% (active)

Q: What about the z-score of the same compound?
A: -0.448

Q: With Cc1cc(C(=O)NCCc2ccc(Cl)cc2)n(-c2ccccc2)n1 as the compound, how does the inhibition read?
A: 16.2% (inactive)

Q: What about the z-score of the same compound?
A: 0.17

Q: For CC1=C/C(=N\OS(=O)(=O)c2ccccc2)C=CC1=O, which inhibition is on record?
A: 85.1% (active)

Q: What about the z-score of the same compound?
A: 0.68

Q: For CC1CCN(C(=O)c2ccc(S(=O)(=O)Cc3cc(F)ccc3F)c([N+](=O)[O-])c2)CC1, which inhibition is on record?
A: 37.2% (inactive)

Q: What about the z-score of the same compound?
A: 0.248

Q: With COc1ccc(C(CCN(Cc2ccc(OC)c(OC)c2)C(=O)CCl)c2ccccc2)cc1 (stereo unspecified) as the compound, how does the inhibition read?
A: 90.9% (active)

Q: What about the z-score of the same compound?
A: -0.513

Q: For CCN1/C(=C/c2ccc3ccc(C)cc3[n+]2CC)Sc2ccccc21, which inhibition is on record?
A: 99.7% (active)

Q: What about the z-score of the same compound?
A: 0.0317

Q: Which inhibition does the source give for COc1cc2c(cc1O)C(SC)=NC(C)(C)C2 here?
A: 79.1% (active)

Q: And the z-score?
A: 0.013

Q: Which results are given for Cc1[nH]c(=O)c(C(=O)/C=C/c2ccccc2)c2c1CCCC2?
A: inhibition: 71.9% (active); z-score: 0.213

Q: Which inhibition does the source give for O=C1/C(=C\c2cccnc2)CN(Cc2ccccc2)C/C1=C\c1cccnc1 here?
A: 81.1% (active)

Q: What about the z-score of the same compound?
A: 0.0646

Q: What does the source list for O=[N+]([O-])c1cc(S(=O)(=O)CCCN2CCOCC2)ccc1F?
A: inhibition: 80.5% (active); z-score: 0.409

Q: With CCOC(=O)C(=Cc1ccccc1OC)C(=O)OCC as the compound, how does the inhibition read?
A: 82.2% (active)

Q: And the z-score?
A: 0.778
